Experimental data published in PubChem BioAssay AID686996 (Broad Institute, 2013).
Hit rate of the full screen: of about 350,000 compounds, about 1,900 (0.54%) were called active. The sample holds actives, similar compounds and a random draw of the others, so the mix is not that of the screen. Unmarked numbers belong to inactive results.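 The calls were made as follows: active = mean inhibition across replicates at least about 35%, with every replicate also reaching that limit (limit read from the data); inconclusive = only one of the two criteria met; inactive = neither criterion met.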

The molecules below were run against Caspase-6 (Homo sapiens) (UniProt P55212) (assay: inhibition of CASP6 peptide cleavage – biochemical, VEID-R110 fluorescence, single point, set 2, primary screen (AID 686996;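 also: 0% = median of neutral control wells and 100% = no fluorescence left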)). Settings: purified caspase-6, Z-VEID-R110 cleavage fluorescence; at 12.5 µM; active compounds read high.
Sequence of Caspase-6 (Homo sapiens) (P55212 24-179 limits assumed): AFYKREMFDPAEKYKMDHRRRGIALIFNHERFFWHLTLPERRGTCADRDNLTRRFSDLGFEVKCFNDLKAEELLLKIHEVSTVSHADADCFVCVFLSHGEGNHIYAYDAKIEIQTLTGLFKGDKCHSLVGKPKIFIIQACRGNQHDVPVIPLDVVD
Sequence of Caspase-6 (Homo sapiens) (P55212 194-293 limits assumed): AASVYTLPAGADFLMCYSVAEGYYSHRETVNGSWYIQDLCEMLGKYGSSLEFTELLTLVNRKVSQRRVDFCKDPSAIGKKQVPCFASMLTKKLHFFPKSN

`C[C@H]1CN([C@@H](C)CO)S(=O)(=O)c2ccc(-c3ccncc3)cc2O[C@H]1CN(C)S(C)(=O)=O` was tested. Which inhibition did it give?
Its inhibition is -2.14%.

With `COc1ccc2c3c([nH]c2c1)[C@H](CO)N(Cc1ccc(F)cc1)CC31CCN(Cc2ccccn2)CC1` as the molecule, how does the inhibition read?
The inhibition was -3.59%.

How did the inhibition turn out when `COc1ccc2c3c([nH]c2c1)[C@@H](CO)N(Cc1ccncc1)CC31CN(C(=O)CN(C)C)C1` was run?
The inhibition was -1.6%.

Which inhibition does the source give for `C[C@@H]1CN([C@@H](C)CO)C(=O)Cc2cc(NS(C)(=O)=O)ccc2O[C@H]1CN(C)C(=O)Nc1ccccc1` here?
The inhibition was 2.54%.

Which inhibition does the source give for `C[C@H](CO)N1C[C@H](C)[C@H](CN(C)Cc2cncnc2)Oc2cc(-c3ccccc3F)ccc2S1(=O)=O` here?
The inhibition was -1.88%.

For `CC(C)c1nc(SCC(=O)Nc2cccc(C(=O)O)c2)c2c3c(sc2n1)CCCC3`, which inhibition is on record?
The inhibition was 9.4%.

`CC(C)NC(=O)Nc1ccc2c(c1)C(=O)N([C@@H](C)CO)C[C@H](C)[C@H](CN(C)C(=O)NC1CCCCC1)OCCCC[C@@H](C)O2` was tested. Which inhibition did it give?
Its inhibition is 1.72%.

Which inhibition does the source give for `C[C@H]1CN([C@@H](C)CO)S(=O)(=O)c2ccc(C#Cc3ccccc3)cc2O[C@@H]1CN(C)C(=O)C1CC1` here?
Its inhibition is 2.82%.

For `CNC[C@@H]1OCCCC[C@@H](C)Oc2ccc(NS(C)(=O)=O)cc2C(=O)N([C@H](C)CO)C[C@@H]1C`, which inhibition is on record?
The inhibition was -3.75%.

For `CN(C)C(=O)c1ccc(-c2ccccc2[C@@H]2[C@@H](C#N)N(C(=O)C3CCCC3)[C@H]2CO)cc1`, which inhibition is on record?
The inhibition was 2.13%.

How did the inhibition turn out when `COc1ccccc1CN1CC[C@@H]2[C@@H](CO)Nc3ccc(C#Cc4ccccc4)cc3[C@@H]21` was run?
Its inhibition is 0.663%.

`CCOc1ccccc1NC(=O)Cc1cccs1` was tested. Which inhibition did it give?
The inhibition was 39.6% (active).

How did the inhibition turn out when `Cc1noc(C)c1NC(=O)Nc1ccc2c(c1)C(=O)N([C@H](C)CO)C[C@@H](C)[C@@H](CN(C)Cc1ccccc1)O2` was run?
The inhibition was -0.453%.

With `C=CC1=C(C(=O)O)N2C(=O)[C@@H](NC(=O)/C(=N/OCC(=O)O)c3csc(N)n3)[C@H]2SC1` as the molecule, how does the inhibition read?
The inhibition was 88.2% (active).

`Cc1cccc(S(=O)(=O)N2CC[C@@H]3[C@H]2c2cc(C#Cc4ccccc4F)ccc2N[C@@H]3CO)c1` was tested. Which inhibition did it give?
The inhibition was 4.39%.

How did the inhibition turn out when `CC(C)CN1C(=O)CN(S(C)(=O)=O)CC1(C)C(=O)NCc1ccccc1` (stereo not given) was run?
Its inhibition is -0.689%.

How did the inhibition turn out when `CC(C)(C)S(=O)N1Cc2cc(C(=O)O)nc(-c3cccc(-c4cc5ccccc5o4)c3)c2[C@@H]1CCO` (stereo not given in full) was run?
The inhibition was 37.1% (active).

How did the inhibition turn out when `O=C(c1cccc(F)c1)N1CC(=O)N2[C@H](C1)[C@@H](c1ccc(C#Cc3ccc(F)cc3)cc1)[C@@H]2CO` was run?
The inhibition was 1.71%.

`O=C(O)CSc1ccc(S(=O)(=O)N2CCCC2)cn1` was tested. Which inhibition did it give?
The inhibition was -0.751%.

`COC(=O)c1cn(C(=O)c2ccc(Cl)cc2)c2ccccc12` was tested. Which inhibition did it give?
Its inhibition is 0.734%.

Which inhibition does the source give for `C[C@@H]1CN([C@@H](C)CO)C(=O)c2cccc(NC(=O)Nc3ccc4c(c3)OCO4)c2O[C@H]1CN(C)C(=O)Nc1cccc2ccccc12` here?
Its inhibition is -2.55%.

`CC(C)n1ncc2c(C(=O)Nc3ccc(CC#N)cc3)cc(C3CC3)nc21` was tested. Which inhibition did it give?
The inhibition was -2.38%.

Which inhibition does the source give for `COCC(=O)N1[C@@H](CO)[C@H](c2ccccc2)C12CN(C(=O)NC1CCCCC1)C2` here?
Its inhibition is -0.716%.

With `C=C1c2c(Cl)ccc(O)c2C(O)=C2C(=O)[C@]3(O)C(O)=C(C(N)=O)C(=O)[C@@H](N(C)C)[C@@H]3[C@@H](O)C12` (stereo not given in full) as the molecule, how does the inhibition read?
The inhibition was 73.9% (active).

Which inhibition does the source give for `N#CC1=C(N)Oc2cc(N)ccc2C1c1ccccc1` (stereo not given) here?
The inhibition was 37% (active).

For `C[C@@H]1CN([C@@H](C)CO)C(=O)c2cccc(NS(=O)(=O)c3ccc(Cl)cc3)c2O[C@@H]1CN(C)Cc1ccccc1`, which inhibition is on record?
Its inhibition is 0.793%.

With `COc1ccc(S(=O)(=O)Nc2ccc3c(c2)CC(=O)N([C@@H](C)CO)C[C@@H](C)[C@@H](CN(C)Cc2ccc(C(=O)Nc4ccccc4N)cc2)O3)cc1` as the molecule, how does the inhibition read?
Its inhibition is -1.35%.

With `COc1ccccc1-c1nnc(NC(=O)c2cccc(N3C(=O)CCC3=O)c2)o1` as the molecule, how does the inhibition read?
Its inhibition is 6.24%.

For `Cc1cc(/C=C2/SC(=O)N(CC(=O)OC(C)C)C2=O)c(C)n1C`, which inhibition is on record?
The inhibition was 1.11%.

Which inhibition does the source give for `CC=Cc1ccc2n(c1=O)C[C@@H]1[C@@H](CO)[C@H](C(=O)N[C@H](C)c3ccccc3)N(C(=O)c3cnccn3)[C@H]21` (mixture of isomers) here?
The inhibition was -3.98%.

How did the inhibition turn out when `COc1ccc(S(=O)(=O)Nc2ccc3c(c2)CC(=O)N([C@@H](C)CO)C[C@@H](C)[C@@H](CN(C)C)O3)cc1` was run?
The inhibition was 2.95%.

`Cc1cc(N=Nc2ccc3ccccc3c2)ccc1O` was tested. Which inhibition did it give?
The inhibition was 2.65%.

Which inhibition does the source give for `CC=Cc1ccc2n(c1=O)C[C@@H]1[C@@H](CO)[C@H](C(=O)N(C)C)[C@H]2N1CCc1ccccc1` (mixture of isomers) here?
The inhibition was -1.44%.

For `O=C(Cn1cnc2ccccc21)N/N=C/c1ccco1`, which inhibition is on record?
The inhibition was 1.45%.

How did the inhibition turn out when `O=C(C[C@H]1CC[C@H]2[C@@H](COC[C@@H](O)CN2CC2CCOCC2)O1)NCc1ccc(Cl)cc1` was run?
The inhibition was -3.23%.

For `COCC(=O)N1CC(=O)N2[C@H](CO)[C@@H](c3ccc(C#CC4CCCC4)cc3)[C@H]2C1`, which inhibition is on record?
Its inhibition is -0.852%.

How did the inhibition turn out when `COc1ccc(C(=O)N2C[C@@H]3[C@H](c4ccccc42)[C@H](CO)N3Cc2ccc3c(c2)OCO3)cc1` was run?
Its inhibition is -0.922%.

With `O=C(C[C@@H]1CC[C@@H](NS(=O)(=O)c2ccc(F)cc2)[C@@H](CO)O1)NCCc1ccncc1` as the molecule, how does the inhibition read?
The inhibition was 3.03%.

With `O=C(O)c1ccc(NS(=O)(=O)c2cccc3nsnc23)cc1` as the molecule, how does the inhibition read?
The inhibition was 4.06%.

`C[C@H](CO)N1C[C@H](C)[C@H](CN(C)C(=O)C2CCC2)Oc2ncc(C#CCc3ccccc3)cc2C1=O` was tested. Which inhibition did it give?
The inhibition was -2.13%.

How did the inhibition turn out when `Cc1cc(C)c2nc(-c3ccco3)cc(C(=O)O)c2c1` was run?
The inhibition was 42.1% (active).

How did the inhibition turn out when `CC1CCCN(C(=O)c2cc(-c3ccco3)nc3ccccc23)C1` (stereo not given) was run?
Its inhibition is 2.88%.

How did the inhibition turn out when `O=S(=O)(c1cc(Cl)ccc1Cl)N1CCN(Cc2ccco2)CC1` was run?
Its inhibition is 4.43%.

How did the inhibition turn out when `O=C(Nc1ccc2c(c1)OCCO2)C1CCCC1` was run?
The inhibition was 35.2% (active).

For `C[C@H]1CN([C@@H](C)CO)S(=O)(=O)c2ccc(-c3cccc(C#N)c3)cc2O[C@H]1CN(C)C(=O)c1ccccc1`, which inhibition is on record?
The inhibition was 5.87%.

For `C[C@H](CO)N1C[C@H](C)[C@H](CN(C)C(=O)C2CCOCC2)Oc2ncc(-c3ccccc3F)cc2C1=O`, which inhibition is on record?
Its inhibition is -2.04%.

For `C[C@H]1CN([C@@H](C)CO)C(=O)c2cc(-c3ccncc3)cnc2O[C@@H]1CN(C)C(=O)c1cccc(F)c1`, which inhibition is on record?
The inhibition was 1.35%.

For `Cc1ccc(S(=O)(=O)N(C)C[C@@H]2Oc3c(NS(C)(=O)=O)cccc3C(=O)N([C@@H](C)CO)C[C@H]2C)cc1`, which inhibition is on record?
The inhibition was 0.89%.

How did the inhibition turn out when `COc1ccc(NC(=O)Nc2ccc3c(c2)C(=O)N([C@@H](C)CO)C[C@@H](C)[C@@H](CN(C)S(=O)(=O)c2ccc(C)cc2)OCCCC[C@H](C)O3)cc1` was run?
The inhibition was -2.65%.

How did the inhibition turn out when `COc1ccc2nc(-c3ccccn3)ccc2c1` was run?
Its inhibition is -1.05%.

How did the inhibition turn out when `CC(C(=O)NC1CCS(=O)(=O)C1)N1C(=O)/C(=C/c2ccc(Cl)cc2)SC1=S` (stereo not given) was run?
The inhibition was 4.77%.

How did the inhibition turn out when `C[C@@H]1CN([C@@H](C)CO)C(=O)c2cc(NC(=O)Nc3ccc4c(c3)OCO4)ccc2O[C@@H](C)CCCCO[C@@H]1CN(C)S(=O)(=O)c1cccs1` was run?
The inhibition was -0.287%.

How did the inhibition turn out when `Oc1ccc(N=Cc2c(O)ccc3ccccc23)cc1` was run?
Its inhibition is 36.4% (active).

`COC(=O)c1ccc(COc2ccc(/C=C/C(=O)c3ccc(OC)c(CSCC(=O)O)c3)cc2OC)cc1` was tested. Which inhibition did it give?
The inhibition was 41% (active).

With `C[C@H](CO)N1C[C@H](C)[C@H](CN(C)Cc2ccncc2)Oc2ccc(N(C)C)cc2C1=O` as the molecule, how does the inhibition read?
The inhibition was 2.63%.

With `Cc1cc(C)c(S(=O)(=O)NN=C2c3ccccc3[C@H]3Cc4csc[n+]4[C@@H]23)c(C)c1` as the molecule, how does the inhibition read?
The inhibition was 85.1% (active).

`COc1cccc(CNC(=O)[C@H]2CCCN2C(=O)[C@H]2CCCN2C(=O)C2CCCCC2)c1` was tested. Which inhibition did it give?
Its inhibition is 5.61%.

How did the inhibition turn out when `Cn1c2c(c(=O)n(C)c1=O)C(c1cccc(F)c1)C(C#N)=C(N)O2` (stereo not given) was run?
The inhibition was 1.86%.

With `O=C(O)CCC(=O)NCc1ccc2[nH]c3c(c2c1)CCCC3` as the molecule, how does the inhibition read?
The inhibition was 41.9% (active).

Which inhibition does the source give for `C/C=C/c1ccccc1[C@@H]1[C@@H](CO)N(C(=O)CN2CCOCC2)[C@H]1C#N` here?
Its inhibition is -0.139%.

`N#CC1=C(N)Oc2n[nH]c(CSc3ccccc3)c2C12C(=O)Nc1ccccc12` (stereo not given) was tested. Which inhibition did it give?
Its inhibition is 7.38%.

With `O=C(CCC(=O)c1ccccc1)NCc1cccc(C(F)(F)F)c1` as the molecule, how does the inhibition read?
The inhibition was -0.291%.

With `O=C(CSc1nc(O)c(Cc2ccccc2)c(=O)[nH]1)Nc1nc2c(s1)CCCC2` as the molecule, how does the inhibition read?
The inhibition was 9.11%.

`Cc1cccc(NC(=S)NCc2ccc3[nH]c4c(c3c2)CCCC4)c1` was tested. Which inhibition did it give?
Its inhibition is -0.948%.

For `COc1ccc(S(=O)(=O)Nc2cccc3c2O[C@H](CN(C)Cc2ccc4c(c2)OCO4)[C@H](C)CN([C@@H](C)CO)C3=O)cc1`, which inhibition is on record?
The inhibition was 0.634%.

How did the inhibition turn out when `Cc1cc(/C=C2/SC(=O)N(CC(=O)N3CCCC3)C2=O)c(C)n1C` was run?
The inhibition was 1.51%.

Which inhibition does the source give for `COc1ccccc1CCC(=O)OCC(=O)N1CCN(S(=O)(=O)c2ccc(C)cc2C)CC1` here?
The inhibition was 0.558%.

Which inhibition does the source give for `O=C1C=CCCN1C(=O)/C=C/c1ccc(F)cc1` here?
Its inhibition is 6.28%.

`Cc1ccc(S(=O)(=O)N/N=C(\c2ccccc2)C2CC2)cc1` was tested. Which inhibition did it give?
Its inhibition is 8.02%.

How did the inhibition turn out when `O=C(CCc1nc2sc3c(c2c(=O)[nH]1)CCCC3)NCC(=O)Nc1ccccc1Br` was run?
Its inhibition is 36.7% (active).
